28 molecules from PubChem BioAssay AID571 (The Scripps Research Institute Molecular Screening Center, 2007) can be followed below.

SMILES strings stand for the structures. Screen size: about 65,000 compounds; about 640 (0.98%) were called active. This is one part of a sample in which actives are shown more often than they occur.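 The calls were made as follows: active = inhibition above a set limit, the mean inhibition across every tested compound plus 3 SD (cut at about 29% in these data); inactive = the rest.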

In the assay the target is 5-hydroxytryptamine receptor 1E (Homo sapiens) (UniProt P28566). Description: blockade of human serotonin 5HT1E receptor – cell-based, HTS, primary screen (AID 571).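 Also: signal is the 460 over 535 nm emission ratio of beta-lactamase substrate; 0% = agonist plus DMSO wells and 100% = wells without agonist.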 To be noted: CHO 5-HT1E Ga15 NFAT-bla reporter, FRET, antagonist; at 6 µM; hits give high values.
Sequence of 5-hydroxytryptamine receptor 1E (Homo sapiens) (P28566 whole entry, looked up): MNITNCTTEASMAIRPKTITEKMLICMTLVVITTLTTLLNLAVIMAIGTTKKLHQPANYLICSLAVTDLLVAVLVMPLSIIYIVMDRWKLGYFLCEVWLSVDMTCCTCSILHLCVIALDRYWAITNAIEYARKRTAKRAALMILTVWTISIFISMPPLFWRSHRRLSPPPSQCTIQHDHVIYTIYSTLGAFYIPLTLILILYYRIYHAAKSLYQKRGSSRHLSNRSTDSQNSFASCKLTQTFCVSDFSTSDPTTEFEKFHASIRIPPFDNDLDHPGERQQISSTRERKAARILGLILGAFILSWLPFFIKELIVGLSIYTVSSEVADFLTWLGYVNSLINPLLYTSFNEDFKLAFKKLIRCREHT
As to `CCSc1nc(C)nc2c1oc1ccccc12`, the inhibition (in general, the drop in the measured response relative to a control, in per cent) was 10.3% (inactive). Turning to `O=c1c2ccccc2nc(CSc2nnnn2-c2ccccc2)n1-c1ccccc1`, the inhibition was -9.14% (inactive). As for `CC[C@]1(O)CC2CN(CCc3c([nH]c4ccccc34)[C@@](C(=O)OC)(c3cc4c(cc3OC)N(C=O)[C@H]3[C@@](O)(C(=O)OC)[C@H](OC(C)=O)[C@]5(CC)C=CCN6CC[C@]43[C@@H]65)C2)C1` (stereo partly drawn), the inhibition is 71.9% (active). Take `Cc1cc(=O)oc(C)c1C(=O)NC1CC(C)(C)NC(C)(C)C1`: the inhibition is -4.29% (inactive). `C[N+](C)(C)CCOP(=O)([O-])OC[C@H](O)CO`: the inhibition is -4.74% (inactive).

For the molecule `COc1ccc(C)c(Cn2c(-c3nonc3N)nc3ccccc32)c1`, the inhibition is 33.6% (active).

In the case of `CCOc1ccc(N2C(=O)CC(N(O)c3ccccc3)C2=O)cc1` (stereo not drawn), the inhibition is -13.5% (inactive). Turning to `Fc1ccc2nc(N3CCCCC3)sc2c1`, the inhibition was 1.55% (inactive).

Take `O=C(Nn1cc(C(=O)N2CCN(c3ccccc3F)CC2)c2ccccc2c1=O)c1cnccn1`: the inhibition was 3.04% (inactive). Take `COC(=O)Cc1nc2ccccc2[nH]1`: the inhibition was -1.34% (inactive). On to `Cc1cc(C)cc(OCc2nnc(SCC(=O)OC3CCCCC3)o2)c1`, for which the inhibition is 1.45% (inactive). Turning to `O=C(Nc1cccc(F)c1)c1ccc(S(=O)(=O)N2CCCC2)cc1`, the inhibition was -2.92% (inactive). Take `COc1cccc(NC(=O)Cn2cnc3sc(C)c(S(=O)(=O)N4CCN(C)CC4)c3c2=O)c1`: the inhibition was -6.2% (inactive). Consider `CCOc1cc(C(=O)N2CCc3cc(OC)c(OC)cc3C2)ccc1OC(F)F`, for which the inhibition was 90.1% (active).

Consider `CCN(CC)C(=O)N1CCN(C(=O)c2ccc(C)cn2)CC1`, for which the inhibition is -13.6% (inactive). On to `CCCCCC(=O)Nc1ccc2oc(-c3ccncc3)nc2c1`, for which the inhibition is 4% (inactive). Take `COc1ccccc1N1CCN(Cc2nnnn2CCc2ccccc2)CC1`: the inhibition is -0.82% (inactive).

With `COc1cc(C(=O)N(Cc2ccc(N(C)C)cc2)C2CCS(=O)(=O)C2)cc(OC)c1OC` (stereo not drawn), the inhibition was -0.54% (inactive). The figure for `CC(C)C[C@H](NC(=O)NCCc1ccc(Cl)cc1)C(=O)O` is 0.25% (inactive). Take `Nc1nonc1-c1nc2ccccc2n1CCC(=O)O`: the inhibition is 7.28% (inactive). Take `C=CCSc1nnc(Cn2c(=O)sc3ccccc32)n1C`: the inhibition was 1.57% (inactive). For `Cc1ccc(C(c2nnnn2C(C)(C)C)N2CCc3ccccc3C2)cc1` (stereo not drawn), the inhibition is -3.9% (inactive).

`CC(C)c1nc(N2CCOCC2)c(C#N)c2c1COC(C)(C)C2`: the inhibition was 10.4% (inactive).

For the molecule `CCOC(=O)C1CCCN(C(=O)c2cncc(Br)c2)C1` (stereo not drawn), the inhibition was 3.85% (inactive). To `CSc1nnc(CNC(=O)c2ccccc2)n1-c1ccc(F)cc1` belongs 4.06% (inactive); to `Cc1ccc(-c2c3c(=O)n(C)c(=O)n(C)c3cn2-n2cnnc2)cc1`, 30.5% (active); to `Cc1ccc(N(CC(O)CN2CCCC2)S(=O)(=O)c2ccccc2)cc1` (stereo not drawn), -0.23% (inactive). As for `CCOC(=O)c1sc(NC(=O)CSc2ncccn2)c(C#N)c1C`, the inhibition is -1.65% (inactive).
